{
  "source": "PubChem BioAssay (NCI)",
  "note": "Values joined by “and” are separate entries in the source; they are usually repeats but may differ in a detail not shown here. Equal values may be shown once. This is part of a sample that, as a whole, favours compounds with a hit. Of some 79,000 tested, about 15% had one in any assay. Active and inactive are the calls of the source. No stated cut-off is given here; in the data, active means growth inhibition above about 70%; inactive means the rest.",
  "data": [
    {"experiment": "NCI Yeast Anticancer Drug Screen. Data for the sgs1 mgt1 strain (AID 161);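 further: 0% = growth of cultures given vehicle only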", "details": "S. cerevisiae sgs1 mgt1 strain, active compounds read high; at 50.0 µM unless noted", "summary_of_the_method": "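Yeast cells carrying a defined DNA-repair defect were exposed to test compounds. Growth inhibition was measured relative to vehicle-treated controls.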", "values": [
      {"smiles": "Cc1nnc(N)nc1C", "growth inhibition": "-10.1% (inactive)"},
      {"smiles": "COc1ccc(C(=O)CC(c2ccccc2)C(C#N)c2ccccc2)cc1", "note": "(stereo not given)", "growth inhibition": "-6.2% (inactive) and 26.1% (inactive)"},
      {"smiles": "CN1CC2=C(NC(=S)NC2c2ccc(Cl)cc2)/C(=C/c2ccc(Cl)cc2)C1", "note": "(stereo not given)", "growth inhibition": "7.45% (inactive)"},
      {"smiles": "CSc1nc(NC2OC(COC(C)=O)C(OC(C)=O)C(OC(C)=O)C2OC(C)=O)c(N=CC=Nc2c(NC3OC(COC(C)=O)C(OC(C)=O)C(OC(C)=O)C3OC(C)=O)nc(SC)[nH]c2=O)c(=O)[nH]1", "note": "(stereo not given)", "growth inhibition": "-13.8% (inactive)"},
      {"smiles": "Cc1ccc2c(c1)C1(c3ccc(Cl)cc3Cl)Oc3ccc(C)cc3C(c3ccc(Cl)cc3Cl)(O2)O1", "growth inhibition": "3.1% (inactive)"},
      {"smiles": "Cc1cc(Cl)ccc1NC(=O)Oc1ccc(C#N)cc1", "growth inhibition": "-25.2% (inactive)"},
      {"smiles": "OCCN/N=C/c1ccncc1", "growth inhibition": "-20.2% (inactive)"},
      {"smiles": "COS(=O)(=O)N(C)c1nc(N(C)C)nc(N(C)C)n1", "growth inhibition": "-1.2% (inactive)"},
      {"smiles": "ON=C(c1ccccn1)c1ccccn1", "growth inhibition": "7.05% (inactive)"},
      {"smiles": "COC1OC2COC(C)(C)OC2C2OC(C)(C)OC12", "note": "(stereo not given)", "growth inhibition": "6.45% (inactive)"},
      {"smiles": "CCOc1ccc(/C=C(\\C(=O)c2ccccc2)S(=O)(=O)c2ccc(OC)cc2)cc1OC", "growth inhibition": "1.2% (inactive)"},
      {"smiles": "CC(C)(C)[Si](C)(C)OCC1OC(n2cnc3c(=O)[nH]cnc32)CC1O", "note": "(stereo not given)", "growth inhibition": "3.2% (inactive)"},
      {"smiles": "COc1ccc(Cl)cc1NC(=O)Oc1ccc(NC(C)=O)cc1", "growth inhibition": "-1.15% (inactive)"},
      {"smiles": "CSc1ccc2nncc(SC)c2c1", "growth inhibition": "12.9% (inactive)"},
      {"smiles": "OC(COc1cccc(C(F)(F)F)c1)CN1CCN(c2ccc(F)cc2)CC1", "note": "(stereo not given)", "growth inhibition": "96.3% (active)"}
    ]}
  ]
}
